Reference: PubChem BioAssay (NCATS)
Values joined by “and” are separate entries in the source; they are usually repeats but may differ in a detail not shown here. Equal values may be shown once. Results filed as inconclusive are left out. A number with no mark means an inactive call. Active and inactive are the calls of the source. Calls follow the shape of the dose curve; as a rule, active = well fitted activation curve with a large enough effect; inconclusive = small, poorly fitted or top-dose-only effect; inactive = flat fitted curve, though single readings scatter.

Assay: qHTS assay for environmental chemicals that activate the Aryl hydrocarbon Receptor (AhR) signaling pathway (AID 651777); also: nearly all actives have a fitted effect of over 15% in size; as to activation: % of control where 0% means no effect
Settings: 1A2-DRE human hepatoma cells, luciferase, 24 h; activation: hits give high values
Procedure, shortened: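 Measured luciferase activity, read 30 min after One-Glo addition at room temperature, from human hepatoma cells bearing a dioxin response element–CYP1A2 promoter reporter and exposed to compound for 24 hr at 37 C.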
Potency is read from the fitted curve at half-maximal effect.

SMILES	activation	Potency
Cc1ccc(-c2cc(C(F)(F)F)nn2-c2ccc(S(N)(=O)=O)cc2)cc1	-1.91%	–
CC(C)Cc1ccc(C(C)C(=O)O)cc1 (configuration not stated)	-1.21%	–
O=c1c(-c2ccc(O)cc2)coc2cc(O)cc(O)c12	–	12.6 µM (active)
COc1ccc2c(c1)c(CC(=O)O)c(C)n2C(=O)c1ccc(Cl)cc1	0.534% and -1.07%	–
CC(C)C(=O)Nc1ccc([N+](=O)[O-])c(C(F)(F)F)c1	3.62% and 3.92%	–
Cc1cn([C@H]2C=C[C@@H](CO)O2)c(=O)[nH]c1=O	0.0815% and -0.191% and -0.434%	–
Clc1ccc(C(c2ccccc2Cl)C(Cl)Cl)cc1 (configuration not stated)	2.12% and 0.378%	–
COc1ccc2[nH]cc(CCNC(C)=O)c2c1	0.634% and 1.82% and 3.42%	–
Cn1c(=O)c2[nH]cnc2n(C)c1=O	3.65%	–
CC(C)NCC(O)c1ccc(O)c(O)c1 (configuration not stated)	0.956% and 0.375%	–
COc1cc2c(c(OC)c1OC)-c1ccc(OC)c(=O)cc1[C@@H](NC(C)=O)CC2	-0.775% and -1.98% and -0.55%	–
C[C@](N)(Cc1ccc(O)c(O)c1)C(=O)O	-1.04%	–
Cn1cnc2c1c(=O)[nH]c(=O)n2C	2.86%	–
Cc1cn([C@H]2C[C@H](N=[N+]=[N-])[C@@H](CO)O2)c(=O)[nH]c1=O	-0.858% and 1.65%	–
NCCS(=O)(=O)O	-0.375%	–
CCC1(c2ccccc2)C(=O)NCNC1=O	-1.18% and 8.62%	–
NS(=O)(=O)c1cc2c(cc1Cl)NCNS2(=O)=O	0.0029% and 2.21%	–
O=C(Nc1ccc([N+](=O)[O-])cc1Cl)c1cc(Cl)ccc1O	–	1.41 µM (active)
Cn1c(=O)c2c(ncn2C)n(C)c1=O	-0.0272% and 0.654%	–
CCOC(=O)C(C)(C)Oc1ccc(Cl)cc1	0.305%	–
O=c1[nH]cc(F)c(=O)[nH]1	-0.168%	–
CC#C[C@]1(O)CC[C@H]2[C@@H]3CCC4=CC(=O)CCC4=C3[C@@H](c3ccc(N(C)C)cc3)C[C@@]21C	14.1%	–
